Cruzain noTriton – blocks cruzain activity in detergent-free assay; purified cruzain, Z-FR-AMC fluorescence, no detergent; Potency, µM, without a hit: max response, negative = inhibition, most hits filed as inhibitors; P25779; 2.3% of 200,000 active; AID 1476;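 also: plate controls were enzyme without inhibitor for no effect and buffer without enzyme for full effect; nearly all actives have a fitted effect of over 40% in size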
Target sequence (P25779 123-467 limits assumed): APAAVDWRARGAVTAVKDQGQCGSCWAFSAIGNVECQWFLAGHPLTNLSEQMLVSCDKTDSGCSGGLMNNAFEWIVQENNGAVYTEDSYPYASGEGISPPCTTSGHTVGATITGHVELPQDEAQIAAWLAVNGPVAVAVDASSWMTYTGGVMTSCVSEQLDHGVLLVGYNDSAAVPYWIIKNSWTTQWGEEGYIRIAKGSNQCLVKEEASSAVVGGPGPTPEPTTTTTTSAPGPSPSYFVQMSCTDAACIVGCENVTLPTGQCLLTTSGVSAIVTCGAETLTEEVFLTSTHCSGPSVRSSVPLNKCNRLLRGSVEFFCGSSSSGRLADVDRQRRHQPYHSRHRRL
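Detergent-free condition (0.00005% Triton X-100) in acetate buffer pH 5.5 with DTT. 1.5 nM enzyme and compound were pre-mixed 15 min, then 2 uM Z-FR-AMC substrate added; reaction progress from fluorescence change between first and third reads (60 s).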
Cruzain inh Det – inhibitors of Trypanosoma cruzi cruzain with detergent. P25779. Potency, µM, inactives show max response, negative = inhibition, hits mostly inhibitors. purified cruzain, Z-FR-AMC fluorescence, 0.01% Triton. 0.43% of 200,000 active. AID 1478;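 also: plate controls were neutral wells for no effect and buffer without enzyme for full effect; nearly all actives have a fitted effect of over 40% in size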
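Cruzain (1.5 nM) preincubated 15 min at RT with compound in 100 mM sodium acetate pH 5.5, 5 mM DTT, 0.01% Triton X-100. Reaction started with 2 uM Z-FR-AMC; AMC fluorescence (ex 360/em 450 nm) change over 60 s gave rate.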
Starred values were filed as active, the others as inactive; ? = inconclusive. A selection: hits, their analogues and other compounds. The true share with any hit is near 2.5%. Calls follow the shape of the dose curve; as a rule, active = well fitted curve in the direction sought with a large enough effect; inconclusive = small, poorly fitted or top-dose-only effect, or another doubt; inactive = no such curve, though single readings can be large; an effect the other way counts as inactive or inconclusive. Potency is read from the fitted curve at half-maximal effect.

SMILES	Cruzain noTriton	Cruzain inh Det
C=C(C)COc1ccc2c(c1)CCC1C2CC[C@]2(C)C(=O)/C(=N/O)CC12 (some centres not stated)	-8%	1%
Cc1nc(S/C(=C/c2ccc(-c3ccc(Cl)cc3)o2)C(=O)O)n[nH]1	13µM*	-2%
NC(N)=N/N=C/c1ccccc1	-6%	-4%
Cc1ccc(Cl)cc1NC(=O)Cn1c(=O)n(C(C)C)c(=O)c2oc3ccccc3c21	7%	-1%
Cc1cc(C)cc(C(=O)Oc2coc(CSc3nnc(NC(=O)C4CC4)s3)cc2=O)c1	3%	-4%
Cc1cc(N2CCC(C)CC2)nc2ccc(NC(=O)CCC(=O)N3CCN(c4cccc(C(F)(F)F)c4)CC3)cc12	?	13µM*
COC(=O)C1C(O)CC[C@H]2CN3CCc4c([nH]c5ccccc45)C3C[C@H]12 (some centres not stated)	-19%	-1%
Cc1ccc(NC(=O)Cc2coc3c(C)c(C)ccc23)c(C)c1	-21%	-4%
COc1ccc(/C=N/NC(=O)c2nn(-c3ccc(C)c(C)c3)c(=O)c3ccccc23)cc1	-11%	-6%
C/C=C/C(=O)OCC(=O)Nc1nc2ccc(C)cc2s1	20µM*	0%
COc1ccc(-n2c(=S)[nH]c3cc(C(=O)Nc4cccc(C)c4)ccc3c2=O)cc1	13µM*	1%
COC(=O)c1ccccc1NC(=O)Cc1noc2ccc(C)cc12	2%	-4%
CCc1ccccc1NC(=O)CN1C(=O)C2CCCN2c2ncc(Cl)cc21 (configuration not stated)	-3%	2%
Cc1csc(NC(=O)CCn2c(=O)oc3ccccc32)n1	-7%	-1%
O=C(Nc1nc2ccc(Oc3ccccc3)cc2s1)c1cc([N+](=O)[O-])ccc1N1CCOCC1	16µM*	-18%
CCOc1ccccc1CNC(=O)c1ccc2nc(CCc3ccccc3)oc2c1	13%	-3%
Cc1nc(SCC(=O)c2cc3ccccc3oc2=O)c(C#N)c(C)c1C(=O)Nc1ccccc1	13µM*	-6%
CCc1ccc(/C=C2/SC(=S)N(CC(=O)Nc3nc4ccccc4s3)C2=O)cc1	3.2µM*	-8%
CCCCn1c2ccc(F)cc2c2nnc(SCCN3CCCCC3)nc21	?	16µM*
CCC(CC)C(=O)Nc1nnc(SCc2cc(=O)n3cccc(C)c3n2)s1	-6%	-4%
C=CCn1c(O)c(N=NC(=O)OC(C)(C)C)c2ccccc21	3%	-3%
COc1ccc(-c2nnc(SCC(=O)N3CCN(c4ccccc4)CC3)o2)cc1OC	0%	-4%
Cc1ccc(C)c(NC(=O)CSc2nnc([C@@H](N)Cc3c[nH]c4ccccc34)o2)c1	25µM*	?
COc1ccc(NC(=O)c2nc(-c3ccc(C)cc3)n3c2CCCCC3)cc1	-28%	-6%
COc1cccc(NC(=O)CSc2ncnc3c2oc2ccccc23)c1	22%	-4%
SMILES	Cruzain noTriton	Cruzain inh Det
CCOc1ccc2c(c1)c1nnc(SCC(=O)N3CCCCC3C)nc1n2C (configuration not stated)	?	0%
CCC/C=C(\CCC)C(NS(=O)(=O)c1cccc2cccnc12)c1ccc(-c2ccccc2)cc1 (configuration not stated)	0%	6%
O=C(Nc1ccc(O)c(-c2nc3ccccc3o2)c1)c1ccc(Br)cc1	-2%	0%
CC(C)c1ccc(NC(=O)Nc2cc3sccc3n2C)cc1	7.9µM*	-9%
COc1ccc(-n2ccn(CC(=O)NCCc3ccccc3)c(=O)c2=O)cc1OC	9%	-7%
Cc1cc(C)c2oc(-c3cccc(NC(=O)COc4ccccc4Cl)c3C)nc2c1	7%	1%
O=C(N/N=C/c1ccncc1)c1cc2c(ccc3ccccc32)o1	-1%	-6%
COc1ccc(CNC(=O)c2cc(Nc3ccccc3C)nc3ccccc23)cc1	25µM*	-12%
COC(=O)[C@@]1(Cc2ccccc2)[C@H]2c3cc(C(=O)N(C)C)n(Cc4nc5ccccc5[nH]4)c3C[C@H]2CN1C(=O)c1ccccc1	?	1%
CS(=O)(=O)c1ccc(C(O)C(CO)NC(=O)C(Cl)Cl)cc1 (configuration not stated)	-1%	0%
COc1ccc(Nc2ncc(C(=O)Nc3ccc(F)cc3F)c3ccccc23)cc1	18%	-16%
Fc1ccc(-c2cc(-c3nc(-c4ccccc4)no3)[nH]n2)cc1	-10%	2%
CC1=NN(c2ccccc2)C(=O)/C1=C/c1c(O)n(-c2ccc(F)c(Cl)c2)[nH]c1=O	-6%	22µM*
Cc1ccc(CNc2nc(N)c([N+](=O)[O-])c(Nc3cccc(F)c3)n2)cc1	20µM*	-1%
Cc1ccccc1N1CCN(C2=NC(=O)/C(=C\c3cccs3)S2)CC1	?	-14%

From PubChem BioAssay
